Compounds without any hit were thinned out: in the full panel of roughly 83,000, 20% have a hit.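 48-hour exposure, single concentration, 96-well plates; percent growth endpoint where 0 means no net growth. Active: below 10.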 Calls of active or inactive are those of the source.
Columns and labels:
Assay in all cases: NCI-60 one-dose screen, 48 h (100 = growth as untreated, 0 = no growth, -100 = all killed)
Conditions in all cases: 10 µM unless noted
[1] = tested on: SK-MEL-2 melanoma
[2] = tested on: EKVX NSCLC
[3] = tested on: SN12C renal
[4] = tested on: UO-31 renal
[5] = tested on: TK-10 renal
[6] = tested on: ACHN renal
[7] = tested on: CAKI-1 renal
[8] = tested on: A498 renal
[9] = tested on: CCRF-CEM leukemia
[10] = tested on: MOLT-4 leukemia

Measured: growth

COc1ccc(/C=C(/C(=O)N2CCNCC2)c2cc(OC)c(OC)c(OC)c2)cc1O
inactive: [1] 10.8% | [2] 84.1% | [3] 54.6% | [4] 89.7% | [5] 92.4% | [6] 103% | [7] 93.1% | [8] 59% | [9] 15.4% | [10] 25.5%

CN(C)c1ccc(C(=S)c2ccc(N(C)C)cc2)cc1
inactive: [1] 58.5% | [2] 98.2% | [3] 75.6% | [4] 59% | [5] 82.7% | [6] 93.4% | [7] 87.1% | [8] 62.6% | [9] 77.3% | [10] 75.5%

CC(=O)N1N=C(c2ccc(Nc3nc(Nc4ccc(F)cc4)nc(Nc4ccc(F)cc4)n3)cc2)CC1c1ccc(N(C)C)cc1 (stereo not drawn)
inactive: [1] 40.3% | [2] 47.5% | [3] 100% | [4] 34% | [5] 72.9% | [6] 58.7% | [7] 59.3% | [8] 63.5% | [10] 14.2%
active: [9] -2.06%

CCOc1ncc([N+](=O)[O-])c(OCC)n1
inactive: [1] 103% | [2] 122% | [3] 91.8% | [4] 106% | [5] 115% | [6] 106% | [7] 116% | [8] 111% | [9] 101% | [10] 90.9%

COc1ccc(-c2cc(-c3cn(-c4cccc(Cl)c4)nc3-c3ccc(OC)cc3)on2)cc1
inactive: [1] 86.8% | [2] 98.8% | [3] 89% | [4] 77.3% | [6] 101% | [7] 93.5% | [8] 78.6% | [10] 77%
active: [5] -45.1%

CC1=C(Cl)C(=O)c2cc(C)ccc2C1=O
inactive: [1] 99.9% | [2] 94.2% | [3] 93.7% | [4] 73.3% | [5] 108% | [6] 96.9% | [7] 86.7% | [8] 97.2% | [9] 102% | [10] 98.1%

C=C(C)[C@@H]1CC[C@]2(CO)CC[C@]3(C)[C@H](CC[C@@H]4[C@@](C)(CCCN)[C@H](C(=C)C)CC[C@]43C)[C@@H]12
active: [1] -61.6% | [2] -12.9% | [3] -97.6% | [4] -43.4% | [5] -62.9% | [6] -100% | [7] -54.9% | [8] -85.7% | [9] -16% | [10] -32.4%

O=c1oc2c(cc1-c1ccccc1)c(=O)[nH]c1ccccc12
inactive: [1] 107% | [2] 91.4% | [3] 96.6% | [4] 96.6% | [5] 99.4% | [6] 102% | [7] 97.5% | [8] 96.9% | [9] 101% | [10] 99.7%

COc1cc2c3c(c4c5ccccc5[nH]c4c2c(OC)c1OC)C(=O)N(CCN1CCCCC1)C3=O
inactive: [1] 49.4% | [2] 35.1% | [3] 12.6% | [4] 16.1% | [8] 42.4% | [10] 12.9%
active: [5] -76.6% | [6] -40.4% | [7] -49% | [9] 3.38%

Fc1cccc(CNc2c3ccccc3nc3ccccc23)c1
inactive: [1] 81.4% | [2] 32% | [3] 32.8% | [4] 24% | [5] 64.1% | [6] 17.1% | [7] 27% | [9] 46.3% | [10] 14.9%
active: [8] -12.6%

C#COc1cccc(Nc2ncnc3cc(NC(=O)[C@H](C)Cl)ccc23)c1
active: [1] 9.63% [6.25 µM] | [5] 9.65% [6.25 µM] | [8] 2.08% [6.25 µM]
inactive: [2] 20.3% [6.25 µM] | [3] 10.6% [6.25 µM] | [4] 27.1% [6.25 µM] | [6] 17.1% [6.25 µM] | [7] 26.2% [6.25 µM] | [9] 102% [6.25 µM] | [10] 98.6% [6.25 µM]

CC(C)(C)c1ccc(S(=O)(=O)Oc2ccc(-c3sc4cc(OS(=O)(=O)c5ccc(C(C)(C)C)cc5)ccc4c3C(=O)c3ccc(OCCN4CCCCC4)cc3)cc2)cc1
inactive: [1] 89.9% | [2] 83.8% | [3] 98.9% | [4] 74.6% | [5] 90.4% | [6] 98.1% | [7] 95.7% | [8] 105% | [9] 93.4% | [10] 95.7%

CCCCCCCCn1ccc2cc(NC(=O)CN3CCN(c4cc(C)nc(Cl)n4)CC3)ccc21
inactive: [1] 109% | [2] 64.4% | [3] 100% | [4] 63.5% | [5] 95.1% | [6] 86.3% | [7] 92.6% | [8] 97.5% | [10] 26.2%
